Drawing on PubChem BioAssay AID449762 (Southern Research Specialized Biocontainment Screening …, 2010), this text covers inhibition for 60 compounds.

In general, inhibition refers to the relative decrease from the control value, in per cent.

Each structure is given as a SMILES string. About 1,900 (0.58%) of roughly 330,000 compounds were called active. Another 4% or so got no clear call; they are omitted. The list is a sample of the results. Results with a measured potency or affinity are listed apart. A number with no mark means an inactive call. No stated cut-off is given here; in the data, inconclusive means inhibition above about 70% without an active follow-up result; inactive means below that.

This assay is described as follows: M. tuberculosis growth inhibition, HTS (AID 449762).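 Further: bacterial growth assessed after seven days of incubation.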 As to conditions: M. tuberculosis H37Rv growth inhibition, 7H9 media; at 25 µM; stronger effect = higher value.
On to `COc1ccc(NC(=O)c2ccc(COc3ccccc3Br)o2)cc1OC`, for which the inhibition was 55.9%. `COc1ccccc1OCc1ccc(C(=O)Nc2cc(OC)c(OC)c(OC)c2)o1`: the inhibition was 1.45%.

For `O=C1CC2(CCCCC2)Oc2ccccc21`, the inhibition was 2.84%. Turning to `O=C(NCC1CC1)c1ccc(Oc2cc(Cl)cc(Cl)c2)o1`, the inhibition is 8.88%. For `Fc1ccc(/C=C\c2nccc3c2[nH]c2ccccc23)cc1`, the inhibition is 3.87%. The same measure for `N#Cc1ccc(/C=C\c2nccc3c2[nH]c2ccccc23)cc1`: 23.4%; for `CCCn1c(SCC(=O)N2CCCc3ccccc32)nnc1-c1ccco1`: -5.68%. The same measure for `CCOC(=O)c1nc(C)c(C(C)=O)s1`: -0.23%; for `C=CCN(C/C(=N\O)c1sc(C(=O)OCC)nc1C)c1cccc(Br)c1`: 62.6%. The same measure for `CCOC(=O)c1c(C)[nH]c(C(=O)OCC(=O)NCc2ccc(F)cc2)c1C`: -3.74%.

As for `COc1ccc(Nc2nc(-c3sc(C)nc3C)cs2)cc1`, the inhibition is 11.6%. For `COc1ccc(OC)c(Nc2nc(-c3sc(N)nc3C)cs2)c1`, the inhibition is 65.1%. Regarding `CCNC(=O)N(CCOC)CC1CCCN(C2Cc3ccccc3C2)C1` (stereo not given), the inhibition was -1.33%.

With `Cc1cccc(CCNS(=O)(=O)c2ccc(S(=O)(=O)N3CCC(C)CC3)cc2)c1`, the inhibition was -1.34%.

With `COC1=C(c2ccccc2)C(=O)c2ccccc2C1=O`, the inhibition was 5.34%. In the case of `O=C1C(=C(O)c2ccccc2)C(=O)c2ccccc21`, the inhibition is 4.16%. Then `CC(=O)Nc1ccc(S(=O)(=O)NC2(C(F)(F)F)NC(=O)N(c3ccccc3F)C2=O)cc1` (stereo not given), with -8.69%. In the case of `CCOc1ccc2c(c1)C(=O)c1cc(OCC(=O)O)ccc1-2`, the inhibition is 1.9%. For the compound `Cc1cc(OCCCCOc2ccc(S(N)(=O)=O)c(C)c2)ccc1S(N)(=O)=O`, the inhibition is 20.1%.

For the compound `CCc1cc(=O)oc2cc(C)cc(OC(=O)c3ccco3)c12`, the inhibition was 4.45%. In the case of `CCc1nnc(NC(=O)c2c(C)nn(-c3ccccc3)c2Cl)s1`, the inhibition is 25.5%.

In the case of `Cc1nn(-c2ccccc2)c(Cl)c1C(=O)Nc1nnc(C2CCCC2)s1`, the inhibition is 38.7%. Consider `O=C(NCc1ccccc1)Nc1cccn(Cc2cccc(F)c2)c1=O`, for which the inhibition is 5.8%. Then `COC(=O)[C@@]1(Cc2ccccc2)C=C[C@@H](C)N1C(C)=O`, with -1.39%; and `CC(NC(=S)NCCN1CCOCC1)C12CC3CC(CC(C3)C1)C2` (stereo not given), with -0.91%. The same measure for `COC(=O)C1=C(C)N(Cc2ccccc2)C(=NCc2ccccc2)N[C@H]1c1ccccc1`: 28.6%; for `COC(=O)C1=C(C)N(Cc2ccccc2)C(=NCc2cc(OC)c(OC)c(OC)c2)N[C@H]1c1ccccc1`: -1.97%; for `CSc1ncccc1C(=O)NCc1ccc(C)cc1`: -4.41%. As to `O=c1c([N+](=O)[O-])cc(C(F)(F)F)cn1Cc1c(Cl)cccc1Cl`, the inhibition was 27.9%.

Take `COC(=O)c1ccc(Cn2cc(C(F)(F)F)ccc2=O)cc1`: the inhibition is 38.8%.

Take `Cc1c(S(=O)(=O)Nc2ccc(Br)cc2)c(=O)n(C)c(=O)n1C`: the inhibition is 1.85%. Take `C=C(C)c1cccc(C(C)(C)NC(=O)N(Cc2ccccc2)Cc2ccco2)c1`: the inhibition was 0.97%. For the compound `Cc1c(CCC(=O)NCCCn2ccnc2)c(=O)oc2cc3occ(C(C)(C)C)c3cc12`, the inhibition was 19.4%. With `Cc1coc2c(C)c3oc(=O)c(CCC(=O)NCCCn4ccnc4)c(C)c3cc12`, the inhibition is 3.77%. In the case of `CCc1cccc(NS(=O)(=O)c2ccc3c(c2)N(C)CCO3)c1`, the inhibition is 3.34%.

`CC1=C(C(=O)OCCC#N)C(c2cc3c(cc2Br)OCO3)NC(=O)N1` (stereo not given): the inhibition was 0.64%. For `C=CCNC(=S)N/N=C(\C)c1cccc(NC(C)=O)c1`, the inhibition is -1.22%.

`C=CCNC(=S)N/N=C(\C)c1cccnc1`: the inhibition was -7.58%. The same measure for `CCCCCCCCCC(=O)N/N=C(\C)c1cccnc1`: 22.8%. As to `CCCCCCCCC(=O)N/N=C(\C)c1cccnc1`, the inhibition was 7.1%. Take `Cc1cc(C(=O)N2CCCC(N3CCN(c4cccc(C(F)(F)F)c4)CC3)C2)nn1C` (stereo not given): the inhibition is 5.35%.

Consider `CC(Oc1ccc(Cl)cc1)C(=O)N(C)CC(=O)Nc1ccc(N2CCOCC2)cc1` (stereo not given), for which the inhibition is -7.54%.

For `COc1ccc(C(=O)N/N=C/c2ccc(OC)c(CN3CCCc4ccccc43)c2)cc1`, the inhibition was 8.38%. With `O=C(Oc1cccc(OC(=O)c2ccco2)c1)c1ccco1`, the inhibition is 14.2%. With `CC1=CC(C)(C)Nc2ccc(OC(=O)c3ccco3)cc21`, the inhibition was 4.65%. For the compound `O=C(NCCCN1CCOCC1)Nc1ccc(Cc2ccc(NC(=O)NCCCN3CCOCC3)cc2)cc1`, the inhibition was -4.04%. As to `O=C(O)c1cccnc1SCC(=O)N1CCCc2ccccc21`, the inhibition is -17%. For the compound `COc1ccccc1N1CCN(C(=O)CNC(=O)c2ccc(Cl)cc2Cl)CC1`, the inhibition is 4.89%. As to `CCn1c(/C=C/N(C)c2ccccc2)[n+](CC)c2ccc(Cl)cc21`, the inhibition was 0.68%. Regarding `CC[n+]1c(/C=C/N(C)c2ccccc2)sc2ccc(Cl)cc21`, the inhibition is 0.95%. With `CCCC(C)NC(=O)c1c2c(nc3ccccc13)CCC2` (stereo not given), the inhibition was -4.36%. Consider `Cc1cc(OC(=O)c2ccco2)c2c3c(c(=O)oc2c1)CCC3`, for which the inhibition is -2.68%. Regarding `O=C(Oc1cc2oc(=O)c3c(c2cc1Cl)CCCC3)c1cccs1`, the inhibition was 9.78%. In the case of `CN(C)c1c(N)c(=O)oc2ccccc12`, the inhibition was -9.33%. Regarding `COc1ccc(-c2nc3ccc(C)cn3c2NCc2ccccc2)cc1SC1CCCCC1`, the inhibition was 5.05%.

For the compound `CCCCNc1c(-c2ccc(OC)c(SC3CCCCC3)c2)nc2ccc(Cl)cn12`, the inhibition is 8.29%. `CN(CC(O)COCc1ccccc1F)C1CCCCC1` (stereo not given): the inhibition was -0.04%. Turning to `O=C(O/N=C\c1ccc(N2CCCCC2)c([N+](=O)[O-])c1)c1c(F)cccc1F`, the inhibition was 2.52%. Take `Cc1ccc(C(=O)O/N=C\c2ccc(N3CCOCC3)c([N+](=O)[O-])c2)cc1`: the inhibition was 0.26%. As to `O=C(Cn1cnc([N+](=O)[O-])n1)c1ccccc1`, the inhibition is 0.7%.
